Rows were chosen to be rich in hits. Some 12% of all compounds tested hit in one or more screens of this group.
AmpC no deterg = blocks E. coli AmpC beta-lactamase in detergent-free assay; Potency, µM (doses to about 57.1 µM), for the others: at the top dose activity change, negative = inhibition, most hits filed as inhibitors; AmpC nitrocefin hydrolysis, absorbance 480 nm, 0.0001% Triton; 330,000 compounds, 0.52% hits;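 note: plate controls were no compound for no effect and no enzyme for full effect; nearly all actives have a fitted effect of over 20% in size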
Target sequence (P00811 whole entry, looked up): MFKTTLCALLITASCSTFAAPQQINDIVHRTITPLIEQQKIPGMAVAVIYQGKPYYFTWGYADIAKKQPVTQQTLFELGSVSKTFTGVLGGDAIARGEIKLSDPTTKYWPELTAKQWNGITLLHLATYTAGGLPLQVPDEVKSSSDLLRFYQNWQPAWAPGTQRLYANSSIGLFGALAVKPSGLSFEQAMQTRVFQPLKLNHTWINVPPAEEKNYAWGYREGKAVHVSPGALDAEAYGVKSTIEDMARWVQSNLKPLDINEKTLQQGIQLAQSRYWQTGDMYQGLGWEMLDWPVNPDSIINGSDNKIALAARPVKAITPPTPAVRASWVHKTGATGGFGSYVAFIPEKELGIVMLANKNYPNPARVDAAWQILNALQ
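20 mM phosphate pH 7.0 + 0.01% (detergent screen) or 0.0001% Triton X-100; 5.3 nM AmpC reagent; cpd preinc 15 min RT; nitrocefin (800 uM stock) to start; A480 q20 s × 4 min; Activity was normalised to no-enzyme and no-compound control wells.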
Sm TGR inh = blocks Schistosoma mansoni thioredoxin glutathione reductase; purified TGR, DTNB reduction, TNB absorbance 405 nm; Q962Y6; 360,000 compounds, 3% hits; Potency, µM (doses to about 114 µM), for inactives: at the top dose activity change, negative = inhibition, most hits filed as inhibitors; note: % is set by controls: 0 for no effect and ±100 for the full control effect; nearly all actives have a fitted effect of over 60% in size
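Kinetic colorimetric format: TGR-catalysed, NADPH-driven DTNB reduction monitored via TNB absorbance. Enzyme dispensed at 20 nM; compound exposure 15 min at room temperature before reaction start.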
Pf growth 96h = inhibits malaria parasite growth, 96 h | P. falciparum luciferase reporter growth, 96 h | Potency, µM (series often up to 28.7 µM), inactives show top-dose activity change, negative = inhibition, actives largely listed as inhibitors | 320,000 compounds, 6.9% hits; note: % is set by controls: 0 for no effect and ±100 for the full control effect
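Plates of compound plus infected erythrocytes (2% hematocrit, 0.05% parasitemia final) incubate 96 hours, 37 C, 5% CO2. Detection reagent added; reduced luminescence from the parasites' luciferase reporter flags inhibition.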
Pf growth 48h = P. falciparum growth inhibition at 48 hours (one generation); P. falciparum luciferase growth in erythrocytes, 48 h; Potency, µM (titrated, usually from 28.7 µM), without a hit: at the highest dose activity change, negative = inhibition, hits mostly inhibitors; 310,000 compounds, 5.9% hits; note: % is set by controls: 0 for no effect and ±100 for the full control effect
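A one-generation exposure of luciferase-tagged malaria parasites in RPMI 1640/Albumax erythrocyte culture, 37 C and 5% CO2. Inhibition is inferred from decreased luminescence after adding detection reagent.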
AmpC inh detg = inhibitors of E. coli AmpC beta-lactamase with detergent | AID 485294 | Potency, µM (doses to about 114 µM), for the others: at the top dose activity change, negative = inhibition, actives largely listed as inhibitors | AmpC hydrolysis of nitrocefin, absorbance 480 nm, 0.01% Triton | 370,000 compounds, 0.041% hits;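 note: 0% = no-compound wells and -100% = no-enzyme wells; nearly all actives have a fitted effect of over 25% in size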
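AmpC (5.3 nM in the dispensed reagent) in 20 mM phosphate pH 7.0 with 0.01% (detergent screen) or 0.0001% Triton X-100 was preincubated with compounds for 15 min at room temperature. Nitrocefin was then added from an 800 uM solution, and hydrolysis was followed at 480 nm.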
SARS PLpro yeast = inhibitors of SARS-CoV papain-like protease in yeast; AID 485353; Potency, µM (titrated, usually from 32.9 µM), for inactives: at the highest dose activity, positive = growth rescue, actives largely listed as activators; 330,000 compounds, 0.19% hits; S. cerevisiae expressing SARS-CoV PLpro, growth rescue; calls by dose curve; note: 0% is about no effect; nearly all actives have a fitted effect of over 55% in size
Starred values were filed as active, the others as inactive; u = inconclusive; x = not tested or not shown; [ ] = remark or other dose. Unless noted, calls come from the whole dose curve; as a rule, active = well fitted curve in the direction sought with a large enough effect; inconclusive = small, poorly fitted or top-dose-only effect, or another doubt; inactive = no such curve, though single readings can be large; an effect the other way counts as inactive or inconclusive. Potency is the fitted concentration of half-maximal effect.

SMILES	AmpC no deterg	Sm TGR inh	Pf growth 96h	Pf growth 48h	AmpC inh detg	SARS PLpro yeast
COc1ccc(CCNC(=O)Cn2cccc2C(=O)c2ccccc2)cc1OC	-0.2%	-15.8%	-1.9%	2.8%	u	-2.8%
CCN(CC)S(=O)(=O)c1cccc(N=Nc2sc(N)nc2C)c1	-48.5%	-22.5%	11.7µM*	-10.0%[0.00184 µM]	-6.9%	-2.3%
Cc1ccc(NC(=O)CCN2C(=O)C3CCCCC3C2=O)cc1[N+](=O)[O-] (stereo unspecified)	-21.9%	1.7%	14.0%	1.3%	u	u
COc1ccc(CC(=O)NC2CC(=O)N(c3cccc(F)c3)C2)cc1OC (stereo unspecified)	x	11.9%	x	x	-1.1%	x
COc1ccc(C(CNC(=O)C(CCSC)NC(=O)c2ccccc2Cl)N2CCCC2)cc1 (stereo unspecified)	-21.8%	-1.4%	u	u	u	4.1%
COc1ccc(C(=O)NC2CCN(CC(=O)N3CCCCC3)CC2)cc1	-10.2%	2.9%	-29.9%	6.0%	-6.6%	0.2%
CCN(CC)S(=O)(=O)c1ccc(NC(=O)CCC2CCCCC2)cc1	-24.3%	-24.3%	x	u	3.3%	-5.4%
CCCC(c1nnnn1Cc1ccco1)N1CCN(c2cc(Cl)ccc2C)CC1 (stereo unspecified)	-11.8%	6.0%	154.6%	10.4µM*	-6.2%	-12.2%
Cc1cc(NC(=O)CSc2nc3c(c(=O)n2Cc2ccccc2)SC(C)C3)no1 (stereo unspecified)	-32.0%	-0.4%	1.47µM*	1.85µM*	8.5%	1.2%
Cc1cc(NC(=O)CSc2nc3c(c(=O)n2-c2ccc(Br)cc2)SCC3)no1	-17.5%	-3.7%	-22.6%	7.38µM*	0.9%	-21.5%
COc1ccccc1N1CCN(C(c2ccc(N(C)C)cc2)c2nnnn2CCc2ccccc2)CC1 (stereo unspecified)	21.2%	39.8µM*	u	9.28µM*	u	2.1%
CCC(CC)c1nn2c(=O)cc(COc3ccc(NC(=O)c4ccccc4Cl)cc3)nc2s1	x	5.5%	x	x	5.6%	x
Cc1ccc(-c2cc(C(=O)OCC(=O)N(C)C3CCS(=O)(=O)C3)c3ccccc3n2)o1 (stereo unspecified)	103.5%	14.1µM*	67.7%	51.3%	0.1%	0.4%
Cc1onc(-c2ccc(Cl)cc2Cl)c1-c1csc(N/N=C/c2ccccc2)n1	-33.5%	13.0%	u	3.7µM*	4.9%	0.4%
Cc1ccccc1C(=O)c1cccn1CC(=O)NCC1CCCO1 (stereo unspecified)	-5.7%	-16.5%	10.4µM*	-2.4%	-6.0%	1.5%
CCOC(=O)C1CCCN(c2c(Nc3cccc(C)c3)c(=O)c2=O)C1 (stereo unspecified)	-17.7%	0.0%	8.28µM*	x	-12.2%	-8.7%
COc1cc2c(cc1OC)-c1cc3ccc4c(c3c[n+]1CC2)OCO4	-26.0%	-14.7%	0.147µM*	1.04µM*	-8.7%	-33.3%
COc1cc2c(cc1O)CC[n+]1cc3c(OC)c(OC)ccc3cc1-2	-34.5%	-14.8%	0.117µM*	0.415µM*	-5.2%	3.4%
Cc1cc(C(=O)N2CCN(CCc3ccccc3)CC2)no1	-8.2%	-5.3%	u	11.5%	u	8.4%
Cc1csc(NC(=O)C2C3C=CC(O3)C2C(=O)O)n1 (stereo unspecified)	-20.3%	u	1.9%	11.9%	u	-1.9%
Cc1cccc(NC(=O)c2ccc(N(C)C3CCCCC3)c([N+](=O)[O-])c2)n1	-44.6%	1.8%	u	u	-5.7%	-12.4%
COCCCn1c(SCC(=O)Nc2ccc(NC(C)=O)cc2)nc2sc3c(c2c1=O)CCC3	-21.6%	6.3%	-7.8%	u	4.6%	-0.4%
Cc1ccc(C)c(Cn2c(=O)c3c(nc4n3CCN4Cc3ccco3)n(C)c2=O)c1	31.5%	-13.0%	u	8.28µM*	-3.4%	4.1%
Cc1cnc(CN2CCc3c([nH]c4ccccc34)C2CC(C)C)[nH]1 (stereo unspecified)	25.9%	-14.2%[57.1 µM]	-0.6%	13.1µM*	-11.0%	-1.7%
CCOC(=O)c1cccc(NC(=O)c2ccc3nc(CCc4ccccc4)oc3c2)c1	x	-4.2%	x	x	13.9%	x
SMILES	AmpC no deterg	Sm TGR inh	Pf growth 96h	Pf growth 48h	AmpC inh detg	SARS PLpro yeast
CCOC(=O)N1CCN(C(=O)Cc2ccccc2[N+](=O)[O-])CC1	-9.0%	-1.2%	-26.3%	-3.4%	-1.7%	3.7%
O=C(NCCCN1CCCCC1)C1CCC(=O)N1CCc1ccccc1 (stereo unspecified)	-9.7%	21.4%	0.4%	16.1%	0.8%	5.5%
CCCC(O)(CCN(C)C)c1ccc(OC)cc1 (stereo unspecified)	-5.2%	11.2µM*	17.9%	x	0.6%	-4.1%
N#CC(=C=[N-])c1nc2ccccc2nc1-[n+]1cccc(NC(=O)c2ccccc2)c1	-3.5%	39.8µM*	38.8%	u	7.3%	0.0%
Cc1cccc(OCCOC(=O)c2c(-c3ccccc3)noc2C)c1	-33.1%	0.0%	-3.2%	u	-10.9%	-4.9%
Cc1ccccc1-n1ncc2c1CC(C)(C)CC2NC(=O)CCn1cncn1 (stereo unspecified)	-7.1%	-17.4%	79.8%	u	-13.6%	2.1%
Cc1ccc(-c2ccc(C(=O)NCCCNC(=O)c3cnccn3)o2)cc1Cl	78.5%	31.6µM*	-0.7%	u	-9.8%	-2.8%
CN(C1CCS(=O)(=O)C1)S(=O)C12CC3CC(CC(C3)C1)C2 (stereo unspecified)	-9.7%	-9.1%	10.7%	-1.5%	-5.1%	0.2%
COc1cccc(C(=O)NC2CCN(C(=O)N3c4ccccc4Sc4ccccc43)CC2)c1	u	-6.6%	5.22µM*	8.28µM*	-2.1%	-14.3%
O=C(CCCCn1c(=O)c2ccccc2n(CC(=O)NC2CCCC2)c1=O)NC1CCCC1	-9.6%	-19.6%	-4.5%	u	-2.9%	-5.5%
Cc1ccc(/C=N/c2sc3c(c2C(N)=O)CCCC3)o1	-26.0%	22.4µM*	u	278.2%	-1.3%	0.0%
COc1ccc(C)cc1-n1c(SCC(=O)Nc2cc(C)on2)nc2sc(C)c(C)c2c1=O	-14.1%	6.4%	33.3%	9.28µM*	-3.2%	3.1%
COc1ccc(NC(=O)c2c(-c3ccc(C)cc3)nnc3ccccc23)c(OC)c1	x	-0.3%	x	x	0.7%	x
COc1ccc(Nc2nc(-c3cccs3)nc3ccccc23)c(OC)c1	4.3%	-11.0%	u	-23.2%	1.2%	-15.9%
